Reference: PubChem BioAssay (NCATS)
Active and inactive are the calls of the source. The rule behind the calls is not given here.

system: HIV-1 nucleocapsid protein NCp7 (binding to TG oligonucleotide); experiment: HIV Nucleocapsid (AID 346); settings: HIV-1 NC / fluorescein-TGTGTGTG probe, fluorescence polarization;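 note: potency is for inhibitors that block NC binding and lower polarization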
How it was run: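 HIV-1 NC (100 nM) binding to fluorescein-labelled ssDNA TG4xF (10 nM) in Hepes pH 7.5, 250mM NaCl, 1uM ZnCl2, TCEP and 2-mercaptoethanol; compounds pin-transferred, 1 hr room temperature, fluorescence polarization read on CCD imager.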
Potency is the fitted concentration of half-maximal effect.

| Compound | Potency |
| --- | --- |
| CN(C)C(=O)c1ccc(-c2cncnc2Nc2ccc(F)cc2)cc1 | > 20 µM (inactive) |
| O=C(c1cc(C(F)(F)F)cc(C(F)(F)F)c1)N1CCC2(CC1)CCN(c1ccncc1)CC2 | > 20 µM (inactive) |
| COc1ccccc1CN1CC[C@@]2(CCCN(C(=O)c3cccn3C)C2)C1 | > 20 µM (inactive) |
| COc1ccc2[nH]cc(CCNc3cc(-c4cccc(C#N)c4)ncn3)c2c1 | > 20 µM (inactive) |
| CNc1ncncc1-c1ccc(C(=O)N(C)C)cc1 | > 20 µM (inactive) |
| COC(=O)N1CCC2(CCCN(C(=O)Nc3ccc(OC)cc3)C2)CC1 | > 20 µM (inactive) |
| COc1ccccc1-c1cncnc1N1CCN(C)CC1 | > 20 µM (inactive) |
| COc1ccc(Oc2ncc3nc(-c4ccc(F)cc4)c(=O)n(C[C@H]4CCCO4)c3n2)cc1 | > 20 µM (inactive) |
| N#Cc1ccc(CN2CC[C@@]3(CCCN(C(=O)c4cc(C(F)(F)F)cc(C(F)(F)F)c4)C3)C2)cc1 | > 20 µM (inactive) |
| COc1ccccc1CNc1ccnc(-c2cccc(NS(C)(=O)=O)c2)n1 | > 20 µM (inactive) |
| CN(C)Cc1ccccc1-c1cncnc1NCc1ccccc1 | > 20 µM (inactive) |
| CS(=O)(=O)Nc1cccc(-c2cncnc2Nc2ccc(F)cc2)c1 | > 20 µM (inactive) |
| CS(=O)(=O)Nc1cccc(-c2nc(Nc3ccncc3)c3ccccc3n2)c1 | > 20 µM (inactive) |
| CN1CCN(c2ncc3nc(-c4cn(C)c5ccccc45)c(=O)n(-c4ccccc4)c3n2)CC1 | > 4 µM (inactive) |
| O=C(Nc1ccccc1)N1CC2(CCN(C(=O)c3cc(C(F)(F)F)cc(C(F)(F)F)c3)CC2)C1 | > 20 µM (inactive) |
| O=C(Nc1ccccc1)N1CC[C@@]2(CCCN(C(=O)c3ccncc3)C2)C1 | > 20 µM (inactive) |
| O=S(=O)(c1ccccc1)N1CCC2(CC1)CN(Cc1ccccc1)C2 | > 20 µM (inactive) |
| O=C(Nc1cccc(F)c1)N1CCCC2(CCN(C(=O)c3ccncc3)CC2)C1 | > 20 µM (inactive) |
| COc1ccc(-c2nc3cnc(N4CCN(C)CC4)nc3n(CCC#N)c2=O)cc1 | > 20 µM (inactive) |
| COCCn1c(=O)c(-c2ccc(F)cc2)nc2cnc(Oc3cccc(Cl)c3)nc21 | > 20 µM (inactive) |

| Compound | Potency |
| --- | --- |
| CC(=O)NCCNc1ncncc1-c1ccccc1C | > 20 µM (inactive) |
| CS(=O)(=O)N1CCC2(CC1)CN(Cc1ccc(C#N)cc1)C2 | > 20 µM (inactive) |
| COc1ncc2nc(-c3cccs3)c(=O)n(Cc3ccc(F)cc3)c2n1 | > 20 µM (inactive) |
| O=c1c(-c2cccs2)nc2cnc(Oc3ccccc3)nc2n1Cc1cccs1 | > 20 µM (inactive) |
| N#CCCn1c(=O)c(-c2ccc(Cl)cc2)nc2cnc(N3CCOCC3)nc21 | > 20 µM (inactive) |
| COc1cccc(-c2ccc3ncnc(NCc4cnc(C)cn4)c3c2)c1 | > 20 µM (inactive) |
| COc1cccc(Nc2ncc3nc(-c4ccccc4)c(=O)n(Cc4cccs4)c3n2)c1 | > 20 µM (inactive) |
| Cc1cccc(CNc2ncnc3ccc(-c4ccoc4)cc23)c1 | > 20 µM (inactive) |
| Cc1cnc(CNc2ccnc(-c3ccc(C(=O)N(C)C)cc3)n2)cn1 | > 20 µM (inactive) |
| O=C(c1ccco1)N1CCC2(CCCN(C(c3ccccc3)c3ccccc3)C2)CC1 | > 20 µM (inactive) |
| Cc1ccccc1-c1ccc2ncnc(N(C)C)c2c1 | > 20 µM (inactive) |
| O=C(c1ccco1)N1CCC[C@@]2(CCN(Cc3nccs3)C2)C1 | > 20 µM (inactive) |
| COc1ccccc1CN1CCCC2(CCN(C(=O)c3csnn3)CC2)C1 | > 20 µM (inactive) |
| Cc1noc(C)c1C(=O)N1CCC[C@@]2(CCN(c3cccc(-c4ccccc4)c3)C2)C1 | > 20 µM (inactive) |
| COc1ccccc1CN1CCCC2(CCN(C(=O)c3c(C)noc3C)CC2)C1 | > 20 µM (inactive) |
| COc1ccccc1CN1CC[C@@]2(CCCN(S(C)(=O)=O)C2)C1 | > 20 µM (inactive) |
| N#Cc1ccccc1-c1ccc2ncnc(NCc3cccs3)c2c1 | > 20 µM (inactive) |
| c1ccc(Nc2ncncc2-c2ccc3c(c2)OCO3)cc1 | > 20 µM (inactive) |
| c1ccc(-c2ccc(N3CCCC4(CCNCC4)C3)cc2)cc1 | > 20 µM (inactive) |
